# Shown are actives, neighbours in structure and some others; about 19% of the full set was active somewhere.
# Gal4-VP16 FLuc: inhibits Gal4-VP16 luciferase reporter, ROR gamma counter-screen | Drosophila S2 Gal4-VP16 UAS-luciferase, luminescence, 20 h | Potency, µM (series often up to 53.6 µM), inactives show top-dose activity, negative = inhibition, usual class: inhibitors | 310,000 compounds, 3.5% hits | AID 2546;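 note: Gal4-VP16 expression switched on by copper sulfate through the metallothionein promoter; nearly all actives have a fitted effect of over 50% in size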
# DT40 TDP1 CPT: growth inhibition of DT40 Tdp1-/-;hTDP1 cells with camptothecin (screen for TDP1 inhibitors) | chicken DT40 Tdp1-/-;hTDP1 cells + 20 nM CPT, ATP luminescence, 48 h | Potency, µM (doses to about 46.2 µM), for the others: top-dose activity change, negative = growth inhibition, most hits filed as inhibitors | 420,000 compounds, 12% hits; note: nearly all actives have a fitted effect of over 55% in size
#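 Cell growth measured by CellTiter-Glo luminescence after a minimum 48 h, 37 C compound exposure with 20 nM CPT in Tdp1-knockout DT40 cells stably expressing hTDP1, seeded 400/well; qHTS titration format.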
# TDP1 cell noCPT: qHTS for Inhibitors of human tyrosyl-DNA phosphodiesterase 1 (TDP1): qHTS in cells in absence of CPT; DT40 Tdp1-/- hTDP1 cells, no CPT, ATP luminescence, 48 h; Potency, µM (series often up to 46.2 µM), for inactives: at the highest dose activity change, negative = growth inhibition, usual class: inhibitors; 420,000 compounds, 15% hits; note: nearly all actives have a fitted effect of over 55% in size
#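 Camptothecin absent (DMSO only). Human TDP1-complemented DT40 knockout cells, 400 cells/well, 37 °C for minimum 48 hr; ATP measured via CellTiter-Glo, 30 min dark incubation, luminescence.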
# RORgamma inh: ROR gamma (mouse) transcription inhibition; 310,000 compounds, 5.4% hits; Drosophila S2 Gal4-RORgamma UAS-luciferase reporter, 20 h; Potency, µM (top dose mostly 53.6 µM), for inactives: at the top dose activity change, negative = inhibition, usual class: inhibitors; note: nearly all actives have a fitted effect of over 60% in size
#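 Read-out: Photinus luciferase luminescence; inhibitors lower reporter signal. Insect Schneider cells with Gal4-ROR gamma fusion under metallothionein promoter, UAS reporter; 700 uM final copper sulfate induction, 20 hr, ambient temperature.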
# TDP1 inh: inhibitors of human tyrosyl-DNA phosphodiesterase TDP1; Q9NUW8; recombinant TDP1, AlphaScreen DNA substrate cleavage; Potency, µM (highest dose often 130 µM), inactives show at the highest dose activity change, negative = inhibition, hits mostly inhibitors; 350,000 compounds, 0.28% hits; note: nearly all actives have a fitted effect of over 40% in size
# Target sequence (Q9NUW8 whole entry, looked up): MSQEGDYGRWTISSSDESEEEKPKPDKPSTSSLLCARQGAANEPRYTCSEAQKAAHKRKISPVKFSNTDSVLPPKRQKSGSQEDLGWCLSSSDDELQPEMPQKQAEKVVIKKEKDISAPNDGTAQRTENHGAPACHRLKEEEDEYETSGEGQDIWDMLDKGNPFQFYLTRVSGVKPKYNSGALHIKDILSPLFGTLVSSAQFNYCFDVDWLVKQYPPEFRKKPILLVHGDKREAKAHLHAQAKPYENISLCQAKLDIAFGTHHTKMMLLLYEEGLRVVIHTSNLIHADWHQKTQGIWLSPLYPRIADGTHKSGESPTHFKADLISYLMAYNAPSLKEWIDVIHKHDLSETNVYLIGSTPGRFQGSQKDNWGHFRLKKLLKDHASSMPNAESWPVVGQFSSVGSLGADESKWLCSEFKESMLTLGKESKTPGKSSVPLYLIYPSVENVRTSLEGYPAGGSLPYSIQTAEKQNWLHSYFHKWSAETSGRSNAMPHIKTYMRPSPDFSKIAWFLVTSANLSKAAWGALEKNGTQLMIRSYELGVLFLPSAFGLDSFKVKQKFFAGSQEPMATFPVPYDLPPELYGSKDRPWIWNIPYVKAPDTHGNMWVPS
#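 E. coli-derived human Tdp1, 1 nM final. Cpd preinc 15 min RT; substrate 15 nM final, 5 min RT; AS bead mix 10 ug/ml final, 10 min RT. Signal loss = tyrosine-FITC cleavage. No-enzyme wells = max signal.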
# * marks the source's active call; other numbers are inactive results; ? = inconclusive; · = no result shown; [ ] = remark or other dose. Calls come from the whole dose curve; as a rule, active = well fitted curve in the direction sought with a large enough effect; inconclusive = small, poorly fitted or top-dose-only effect, or another doubt; inactive = no such curve, though single readings can be large; an effect the other way counts as inactive or inconclusive. % is set by controls: 0 for no effect and ±100 for the full control effect; potency is the fitted concentration of half-maximal effect.
SMILES,Gal4-VP16 FLuc,DT40 TDP1 CPT,TDP1 cell noCPT,RORgamma inh,TDP1 inh
CC1CCN(S(=O)(=O)c2ccc3c(c2)c(=O)c(C(=O)NCc2ccc(Cl)cc2)cn3C)CC1,·,-27%,4.6µM*,·,2%
Cc1ccc(-c2cn3nc(C)c(C)nc3n2)cc1,10µM*,-23%,-26%,7.9µM*,7%
Cc1[nH]n(-c2ccccc2)c(=O)c1C=NCC1CCCO1 (stereo not given),21%,-1%,-13%,19%,5%
Cc1ccc(NC(=O)Cn2c(=O)n(CC(=O)NCCc3ccccc3)c(=O)c3ccccc32)cc1,·,-25%,-14%,·,-2%
CC1CCCCN1C(=O)CSc1nc2cc3c(cc2c(=O)n1Cc1ccc2c(c1)OCO2)OCO3 (stereo not given),0%,21µM*,23µM*,0%,7%
Cc1cc(F)ccc1S(=O)(=O)NCC(c1cccnc1)N1CCc2ccccc21 (stereo not given),-6%,?,16µM*,31%,11%
Cc1ccccc1-c1nc(CN2CCC(C(=O)O)CC2)c(C)o1,3%,6%,-7%,-7%,0%
COc1ccc(S(=O)(=O)n2nc(C)c(S(=O)(=O)N3CCCCCC3)c2C)cc1OC,·,-23%,-1%,·,2%
CCC(C(=O)NCCc1cc(OC)ccc1OC)n1nc(C)c2c(C)n(-c3ccccc3)nc2c1=O (stereo not given),·,18µM*,?,·,3%
COC(=O)CNC(c1ccccc1)c1cc(Br)ccc1NS(=O)(=O)c1ccccc1 (stereo not given),-20%,21%,-5%,-44%,3%
Cc1ccc(N2C(=O)C3C4C=CC(CNC(=S)N5CCN(c6cccc(C)c6)C(C)C5)(O4)C3C2=O)cc1 (stereo not given),?,9.2µM*,4.6µM*,8.9µM*,8%
CCc1ccccc1Nc1nn2c(=O)c3ccc(C(=O)Nc4ccc(OC)cc4)cc3nc2s1,·,21µM*,13µM*,·,6%
Cc1ccccc1S(=O)Cc1ccc(C(=O)NC2CCCCCC2)o1 (stereo not given),·,18µM*,?,·,2%
O=C(COc1ccc(Cl)cc1)N/N=C/c1cccc2cccnc12,10µM*,?,18µM*,13µM*,1%
Cc1ccc(N2C(=O)[C@@H]3[C@H](C2=O)[C@H]2C=CC=NN2[C@@H]3C(=O)Nc2ccc(Cl)cc2)cc1,?,-10%,-10%,10µM*,10%
O=S(=O)(Nc1ccc(Br)cc1)c1cccc2cccnc12,5%,-12%,?,3%,·
COc1ccc(N2CCN(C(=O)Cc3coc4ccc(C)cc34)CC2)cc1,·,18µM*,?,·,11%
C=CCc1cc(OC)c(O)c(C(=O)NCCO)c1,-1%,0%,-22%,12%,6%
CCCCn1c(=O)c2ccccc2n2c(=S)[nH]nc12,?,14%,-16%,10µM*,15%
CC(=O)Nc1cccc(Cl)c1C(=O)O,-11%,-2%,4%,-20%,2%
O=C(c1ccc(NS(=O)(=O)c2cccs2)cc1)N1CCCCC1,-1%,-16%,-29%,?,-8%
CCc1ccc(NC(=O)CO/N=C(\C)c2cc3ccccc3o2)cc1,-6%,?,-102%,-6%[10 µM],-2%
O=S(=O)(c1ccc(S(=O)(=O)N2CCCC3(CCCCC3)C2)cc1)N1CCCCC1,-2%,?,?,-24%,5%
CCC1CCc2nc3sc(C(=O)Nc4cccc(C(F)(F)F)c4)c(N)c3cc2C1 (stereo not given),·,?,18µM*,·,·
COc1cc(OC)cc(-c2nnc3n2N=C(c2ccc(OC)c(OC)c2)CS3)c1,-3%,·,·,-3%,11%
O=C(Nc1ccc2ccccc2c1)C(c1ccccc1)C1CCCC1 (stereo not given),?,?,?,?,0%
COc1ccc(N=c2nc(-c3ccccc3)n(-c3ccc(C)cc3)s2)cc1,·,4.5µM*,3.2µM*,·,·

# Assay outcomes from PubChem BioAssay.
